Some test systems named below: HCT-15 colon; HT29 colon; SNB-75 CNS; SNB-19 CNS; U251 CNS; PC-3 prostate; SK-MEL-5 melanoma; UACC-62 melanoma; LOX IMVI melanoma; SK-MEL-28 melanoma; SK-MEL-2 melanoma; EKVX NSCLC; SN12C renal; UO-31 renal; TK-10 renal; ACHN renal; CAKI-1 renal; A498 renal; CCRF-CEM leukemia; MOLT-4 leukemia.
Holding throughout (assay): NCI-60 one-dose screen, 48 h (100 = growth as untreated, 0 = no growth, -100 = all killed)
Holding throughout (conditions): 10 µM unless noted

About 83,000 compounds went through this panel and 20% of them were active in at least one assay; those are over-represented in the sample as a whole.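 Treatment: one concentration, 48 hours, 96-well format. Scoring: percent growth, with anything below 10 considered active.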 Values without a mark were called inactive. The source made the active and inactive calls.

Regarding `CC(C)(C)CC(C)(C)Nc1c(-c2c(O)c3ccccc3oc2=O)nc2sccn12`, the growth was 100% in the assay with HCT-15 colon; 97% in the assay with HT29 colon; 108% with SNB-75 CNS; 97% with SNB-19 CNS; 97.7% with U251 CNS; 92.6% in the assay with PC-3 prostate. Besides, the growth in the assay on SK-MEL-5 melanoma was 96.9%; in the assay on UACC-62 melanoma it was 90.7%; in the assay with LOX IMVI melanoma it was 99.7%; with SK-MEL-28 melanoma, 102%; in the assay on SK-MEL-2 melanoma, 96.8%; with EKVX NSCLC, 105%. Further, the growth is 93.5% in the assay with SN12C renal; 83.6% in the assay on UO-31 renal; 90.5% with TK-10 renal; 99.8% in the assay with ACHN renal; 92.8% with CAKI-1 renal; 118% with A498 renal. In addition, the growth in the assay on CCRF-CEM leukemia was 92.2%; with MOLT-4 leukemia, 101%.
Consider `CCCNNC(=O)c1ccc(CNC(=O)/C=C/c2ccccc2)cc1`, for which the growth is 50.4% [2.5 µM] in the assay with HCT-15 colon; 10.8% [2.5 µM] in the assay on HT29 colon; 71.7% [2.5 µM] in the assay on SNB-75 CNS; 54.5% [2.5 µM] with SNB-19 CNS; 37.7% [2.5 µM] in the assay on U251 CNS; 43% [2.5 µM] in the assay on PC-3 prostate. Further, the growth in the assay on SK-MEL-5 melanoma was 28.8% [2.5 µM]; with UACC-62 melanoma, 7.16% [2.5 µM] (active); in the assay on LOX IMVI melanoma it was 21.6% [2.5 µM]; in the assay with SK-MEL-28 melanoma it was 36% [2.5 µM]; in the assay on SK-MEL-2 melanoma, 45% [2.5 µM]; with EKVX NSCLC it was 55.2% [2.5 µM]. Also, the growth in the assay on SN12C renal is 52.8% [2.5 µM]; in the assay with UO-31 renal, 22.4% [2.5 µM]; in the assay on TK-10 renal, -0.401% [2.5 µM] (active); in the assay on ACHN renal, 10.1% [2.5 µM]; in the assay with CAKI-1 renal it was 23.1% [2.5 µM]; with A498 renal, -18.4% [2.5 µM] (active). Also, the growth in the assay with CCRF-CEM leukemia was 27.3% [2.5 µM]; with MOLT-4 leukemia, 15.3% [2.5 µM].
For the molecule `COc1cccc(C2C(C#N)=C(N)Oc3c2ccc2ccccc32)c1` (stereo not given), the growth is 9.22% (active) in the assay on HCT-15 colon; 7.48% (active) with HT29 colon; 79.8% in the assay with SNB-75 CNS; 37.3% with SNB-19 CNS; 24.6% in the assay on U251 CNS; 21.5% in the assay with PC-3 prostate. The growth in the assay on SK-MEL-5 melanoma is -1.37% (active); in the assay with UACC-62 melanoma it was 37.6%; in the assay with LOX IMVI melanoma, 14.6%; in the assay on SK-MEL-28 melanoma it was 69.3%; with SK-MEL-2 melanoma, 40%; in the assay with EKVX NSCLC, 53.1%. Also, the growth is 24.2% in the assay on SN12C renal; 43% in the assay on UO-31 renal; 62% in the assay on TK-10 renal; 25.8% with ACHN renal; 30.1% with CAKI-1 renal; 45.1% with A498 renal. For the same molecule, the growth in the assay with CCRF-CEM leukemia was 8.64% (active); in the assay with MOLT-4 leukemia it was 12.3%.
For `O=C(O)/C=C\C(=O)Nc1ccc2c(c1)Cc1cc(F)ccc1-2`, the growth was 100% in the assay on HCT-15 colon; 96.3% with HT29 colon; 86% with SNB-75 CNS; 103% in the assay on SNB-19 CNS; 106% in the assay on U251 CNS; 97.3% in the assay with PC-3 prostate. Also, the growth with SK-MEL-5 melanoma is 101%; in the assay on UACC-62 melanoma, 103%; with LOX IMVI melanoma, 96.4%; in the assay on SK-MEL-28 melanoma, 105%; in the assay with SK-MEL-2 melanoma, 98%; in the assay with EKVX NSCLC it was 90.3%. Moreover, the growth was 100% in the assay with SN12C renal; 81% in the assay with UO-31 renal; 114% with TK-10 renal; 94.2% in the assay on ACHN renal; 81.3% with CAKI-1 renal; 109% in the assay on A498 renal. In addition, the growth is 110% in the assay on CCRF-CEM leukemia and 109% in the assay on MOLT-4 leukemia.
As for `C=CC(=O)NCc1cccc(Nc2ncc(Br)c(NCCCNC(=O)C3CCC3)n2)c1`, the growth with HCT-15 colon is 0.948% (active); with HT29 colon it was -18.2% (active); in the assay on SNB-75 CNS, -70.4% (active); with SNB-19 CNS it was 3.56% (active); in the assay with U251 CNS, -2.33% (active); with PC-3 prostate, 7.62% (active). Moreover, the growth with SK-MEL-5 melanoma was -39.8% (active); with UACC-62 melanoma it was -41.6% (active); in the assay with LOX IMVI melanoma, -41.1% (active); in the assay on SK-MEL-28 melanoma, -15.7% (active); in the assay on SK-MEL-2 melanoma, -50% (active); in the assay on EKVX NSCLC it was -27.1% (active). The growth in the assay on SN12C renal was 1.99% (active); in the assay on UO-31 renal, -9.45% (active); in the assay on TK-10 renal, -17.4% (active); in the assay on ACHN renal it was 7.42% (active); in the assay on CAKI-1 renal, -25.3% (active); in the assay with A498 renal, -59.5% (active). Moreover, the growth was 1.57% (active) with CCRF-CEM leukemia and -5.38% (active) with MOLT-4 leukemia.
For `O=C1/C(=C/c2cccc(Br)c2)COc2ccc(O)c(O)c21`, the growth in the assay on HCT-15 colon is -7.69% (active); in the assay on HT29 colon, 2.91% (active); in the assay on SNB-75 CNS, 15.1%; with SNB-19 CNS it was 1.36% (active); with U251 CNS, -85.3% (active); in the assay with PC-3 prostate, -35.1% (active). Further, the growth was 23.3% in the assay with SK-MEL-5 melanoma; -72.2% (active) with UACC-62 melanoma; -90.8% (active) in the assay with LOX IMVI melanoma; -17.2% (active) in the assay with SK-MEL-28 melanoma; -14.8% (active) with SK-MEL-2 melanoma; 41.9% in the assay on EKVX NSCLC. Also, the growth in the assay on SN12C renal was -73.8% (active); in the assay with UO-31 renal it was -100% (active); in the assay with TK-10 renal it was 12%; in the assay on ACHN renal it was -92.8% (active); with CAKI-1 renal, -54.4% (active); in the assay with A498 renal, 112%. The growth in the assay on CCRF-CEM leukemia is 4.21% (active); in the assay with MOLT-4 leukemia, 2.59% (active).
For the molecule `CCOC(=O)CC1CSC(N/N=C/c2ccc(O)cc2)=N1` (stereo not given), the growth with HCT-15 colon was 100%; in the assay with HT29 colon, 106%; in the assay with SNB-75 CNS, 93.4%; with SNB-19 CNS, 106%; in the assay with U251 CNS, 98.9%; in the assay on PC-3 prostate, 89.5%. Also, the growth in the assay with SK-MEL-5 melanoma is 102%; in the assay on UACC-62 melanoma, 102%; in the assay on LOX IMVI melanoma, 99%; in the assay with SK-MEL-28 melanoma, 107%; in the assay on SK-MEL-2 melanoma it was 95.1%; in the assay on EKVX NSCLC, 103%. Moreover, the growth in the assay on SN12C renal is 105%; in the assay with UO-31 renal, 89.7%; in the assay on TK-10 renal, 91.5%; with ACHN renal it was 105%; with CAKI-1 renal, 94.6%; in the assay on A498 renal it was 108%. The values for the growth in the assay on CCRF-CEM leukemia and with MOLT-4 leukemia were 115% and 107%, respectively.
With `CN(C)C(=S)NN=C(c1ccccn1)c1ccccn1`, the growth with HCT-15 colon was 37.3%; in the assay on HT29 colon it was 27.9%; in the assay with SNB-75 CNS, -22.2% (active); in the assay with SNB-19 CNS, 32.7%; with U251 CNS it was 18.1%; in the assay with PC-3 prostate it was 37.7%. Moreover, the growth is -19.8% (active) in the assay on SK-MEL-5 melanoma; 9.88% (active) with UACC-62 melanoma; 8.85% (active) in the assay with LOX IMVI melanoma; 30.7% in the assay with SK-MEL-28 melanoma; 13.4% in the assay on SK-MEL-2 melanoma; -15.7% (active) in the assay on EKVX NSCLC. Moreover, the growth is 28.5% with SN12C renal; 20.7% in the assay with UO-31 renal; 6.04% (active) in the assay with TK-10 renal; 16.8% with ACHN renal; 30% with CAKI-1 renal; -11% (active) in the assay on A498 renal. Besides, the growth in the assay on CCRF-CEM leukemia was -34.3% (active); with MOLT-4 leukemia, -2.95% (active).

For the origin of these results see PubChem BioAssay (NCI).
